# Experimental data: PubChem BioAssay AID686979 (National Center for Advancing Translational Sciences (NCATS), 2013)
# Hit rate of the full screen: of about 420,000 compounds, about 50,000 (12%) were called active. Not shown: some 26% with an inconclusive outcome. Shown is part of a subset that was picked to be rich in actives. Entries that show only a call come without a potency. A number with no mark means an inactive call. Calls come from the whole dose curve; as a rule, active = well fitted inhibition curve with a large enough effect; inconclusive = small, poorly fitted or top-dose-only effect; inactive = flat fitted curve, though single readings scatter.
# Assay: qHTS for Inhibitors of human tyrosyl-DNA phosphodiesterase 1 (TDP1): qHTS in cells in presence of CPT; note: nearly all actives have a fitted effect of over 55% in size
# Conditions: chicken DT40 Tdp1-/-;hTDP1 cells + 20 nM CPT, ATP luminescence, 48 h; series mostly up to 46.2 µM
# Method in brief: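 Chicken DT40 Tdp1-/- cells stably complemented with human TDP1 were seeded at 400 cells/well in medium containing 20 nM camptothecin, exposed to pin-transferred compounds, and grown at 37 °C for at least 48 hr. Viability was read as ATP luminescence.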
# Potency is the fitted concentration of half-maximal effect.
Structure (SMILES),Potency,"activity change, negative = growth inhibition"
Cc1c(NS(=O)(=O)c2cc(C(=O)NCCc3ccc(F)cc3)cc(Cl)c2Cl)c(=O)n(-c2ccccc2)n1C,inactive,–
O=S(=O)(c1ccc2nc(N3CCN(c4cccc(Cl)c4)CC3)ccc2c1)N1CCCCC1,inactive,–
Cc1ccc(NC(=S)N/N=C2/CCCc3c(C)cc(C)cc32)cc1,inactive,–
CCCCNC(=O)OCCSCCS(=O)(=O)c1ccc(Cl)cc1,inactive,–
CCCC(C(=O)NC1CCCC1)N(C(=O)Cn1nnc(-c2ccc(C)o2)n1)c1cccc(O)c1 (stereo unspecified),inactive,–
CC(C)NC(=O)NC(=O)CSc1nnc(-c2ccccc2F)n1N,inactive,–
O=C(NCc1cccc(Cl)c1)C1CCN(c2nnc(N3CCCC3=O)s2)CC1,inactive,–
COc1cc(NC(=O)CN2CCN(S(=O)(=O)c3ccc(Br)cc3)CC2)cc(OC)c1,inactive,–
Cc1cc(NC(=O)CSC2=NS(=O)(=O)c3cc(Cl)ccc3N2)no1,inactive,–
Cc1ccc2c(c1)N(C(=O)Nc1ccc(Br)cc1F)CCO2,inactive,–
COCC1CCN(C(=O)C2CCC(=O)N(Cc3cccc(C(F)(F)F)c3)C2)CC1 (stereo unspecified),inactive,–
COc1ccc(CCc2nc(-c3cccs3)no2)cc1,inactive,–
CC(C)(C)OC(=O)NNc1c2ccccc2nc2ccccc12,16.4 µM (active),–
FC(F)(F)c1cccc(-c2cn[nH]c2C2CCCN(Cc3cccn3-c3ccccn3)C2)c1 (stereo unspecified),–,-7.96% [at 9.04 µM]
CC1CCCN(c2cc3c(cc2F)c(=O)c(S(=O)(=O)c2cccc(Cl)c2)cn3Cc2ccccc2)C1 (stereo unspecified),inactive,–
O=C1COc2ccc(S(=O)(=O)NCCc3ccc(Cl)cc3)cc2N1,inactive,–
Cc1ccc(S(=O)(=O)Nc2ccc3c(c2)C(=O)N([C@H](C)CO)C[C@@H](C)[C@@H](CN(C)C(=O)Nc2cccc4ccccc24)O3)cc1,20.6 µM (active),–
CC(C)N(C(=O)Cn1c(SCC(=O)N2CCN(c3ccccc3)CC2)nc2ccccc21)C(C)C,inactive,–
COc1ccc(C(=O)NC(=S)N2CCNC(=O)C2CC(=O)OC(C)C)cc1 (stereo unspecified),inactive,–
Cc1c(C(=O)NC(=S)NCc2cccnc2)oc2ccccc12,inactive,–
COc1ccc(C(=O)COC(=O)C(O)c2ccccc2)c(OC)c1 (stereo unspecified),inactive,–
Cc1ccc(C(=O)NC(=S)Nc2ccccc2C)cc1,inactive,–

Structure (SMILES),Potency,"activity change, negative = growth inhibition"
CCOC(=O)Nc1sc(C(=O)N(C)C)c(C)c1C(=O)OCC,inactive,–
COc1ccc(CN2CCC3(CCC(CNC(=O)c4ccco4)O3)CC2)cc1OC (stereo unspecified),–,-1.91% [at 9.04 µM]
CC(C)(C)CN1CCNC(=O)C1CC(=O)NC1Cc2ccccc2C1 (stereo unspecified),inactive,–
O=C(Cc1ccc([N+](=O)[O-])cc1)N/N=C/c1ccco1,inactive,–
Cc1cc(-c2csc(N)n2)c(C)n1Cc1ccccc1,inactive,–
CCS(=O)(=O)c1ccc(-c2cccc(NC(=O)c3ccc(Br)o3)c2)nn1,inactive,–
CCOC(=O)C1(CCOc2ccccc2)CCN(Cc2ccc(C#CCCO)cc2)CC1,18.4 µM (active),–
COc1ccc(-c2[nH]c3c(c2-c2c(-n4cccc4)n(C)c(=O)n(C)c2=O)c(=O)n(C)c(=O)n3C)cc1,inactive,–
Cc1ccc(S(=O)(=O)N2C[C@]3(O)C[C@@H]4C(=O)N(c5ccccc5)C(=O)[C@@H]4C[C@]3(OC(=O)NC3CC3)C2)cc1,inactive,–
CC(=O)c1ccc(-c2nnc(CCC(=O)N(C)Cc3cnc4ccccn34)o2)s1,inactive,–
O=C(O)c1ccccc1CSc1nc2ccccc2s1,inactive,–
CC(=O)Nc1ccc(S(=O)(=O)N2CCSCC2)cc1,inactive,–
O=C(c1cc(-c2ccc(F)cc2)on1)N1CCN(c2ccc(F)cc2)CC1,inactive,–
CCN(c1ccccc1)S(=O)(=O)c1ccc(NC(=O)C(C)(C)C)cc1,inactive,–
CN1CCN(C(=O)/C(=C\c2ccc3c(c2)OCO3)NC(=O)c2cccs2)CC1,inactive,–
O=C(Cc1cccc2ccccc12)NCCC1=CCCCC1,inactive,–
COc1ccc(-c2[nH]ncc2CN(C)Cc2c(C)n[nH]c2C)c(OC)c1,inactive,–
COc1cc(C(O)c2nc(-c3cccc(C(=O)O)c3)cs2)ccc1F (stereo unspecified),inactive,–
COc1cc(C(F)(F)F)nc2c(Br)c(C(C)(C)C)nn12,inactive,–
COc1ccc(C(=O)NCC(=O)N/N=C/c2ccc([N+](=O)[O-])s2)cc1OC,20.6 µM (active),–
CCN1CCN(Cc2nc3c(c(=O)n(C)c(=O)n3C)n2CC(=O)c2ccccc2)CC1,inactive,–
O=Cc1c(Cl)cccc1Cl,inactive,–

Structure (SMILES),Potency,"activity change, negative = growth inhibition"
O=C(CCS(=O)(=O)c1cc(Br)cc2c1N(C(=O)C1CC1)CC2)Nc1ccc(C(F)(F)F)cc1,inactive,–
CCOC(=O)c1ccc(NC(=O)c2cc(=O)[nH]c3ccccc23)cc1,inactive,–
CCc1nc2c(OCCOc3ccccc3)cccn2c1N(C)C(=O)c1cccs1,25.9 µM (active),–
C[C@H](NC(=O)c1nc[nH]c1C(=O)N[C@@H](C)C(=O)OC(C)(C)C)C(=O)OC(C)(C)C,inactive,–
O=C(NN=CC=Cc1ccccc1)C(O)C(O)C(=O)NN=CC=Cc1ccccc1 (stereo unspecified),inactive,–
CCCc1nc2ccccc2n1C(C)C(=O)NC(C)(C)C (stereo unspecified),inactive,–
CCOc1ccc(NC(=O)CSc2ncnc3c2sc2ccccc23)cc1,inactive,–
Cc1ccc(/C=N/NC(=O)C2=NNC(c3ccccc3)(c3ccccc3)C2)c(O)c1,4.61 µM (active),–
C[C@@H]1CN([C@@H](C)CO)C(=O)c2cc(NC(=O)C3CC3)ccc2O[C@H]1CN(C)C,inactive,–
C/C(=N\NC(=S)NC(C)C)c1ccc(C(C)(C)C)cc1,23.1 µM (active),–
C/C=C/C1=C(C(=O)O)N2C(=O)[C@@H](NC(=O)[C@H](N)c3ccc(O)cc3)[C@H]2SC1,inactive,–
O=C(O)CN1CCN(C(c2ccccc2)c2ccccc2)CC1,inactive,–
Cc1n[nH]c(=O)c2c(NC(=O)COC(=O)c3ncc(Cl)c(Cl)c3Cl)oc(C)c12,inactive,–
COc1ccccc1NC(=O)C1=C(C)Nc2nc3ccccc3n2C1c1cccs1 (stereo unspecified),4.11 µM (active),–
O=C(COC(=O)Cn1[nH]c(=O)c2ccccc2c1=O)Nc1ncc(Cl)cc1Cl,inactive,–
O=C(NNS(=O)(=O)c1ccc(F)cc1)C1CCCCC1,inactive,–
COc1ccc(N2CC(C(=O)NCCS(=O)(=O)N3CCN(c4ccccc4)CC3)CC2=O)cc1 (stereo unspecified),inactive,–
Cc1ccnc(NC(=O)CCCOc2ccccc2)c1,inactive,–
CCC(=O)/C(=C(/O)c1ccccc1)c1nc2ccccc2[nH]1,inactive,–
CCn1c(C(O)c2cc(OC)ccc2OC)nc2ccccc21 (stereo unspecified),inactive,–
CCCC(=O)Nc1ccc2oc(-c3ccc(O)c(Br)c3)nc2c1,inactive,–
COc1ccc(NC(=O)C/C(C)=N/NC(=O)c2cnccn2)cc1Cl,inactive,–

Structure (SMILES),Potency,"activity change, negative = growth inhibition"
COc1ccc(C(C)C)cc1S(=O)(=O)Nc1ncn[nH]1,inactive,–
CC(C#N)OC(=O)c1cccnc1SCC(=O)Nc1ccc2c(c1)OCO2 (stereo unspecified),inactive,–
O=C1CC(c2ccccc2)=NN1c1ccc([N+](=O)[O-])cc1,16.4 µM (active),–
O=C(O)CCCCCCCCc1cn(CN2C(=O)c3ccccc3C2=O)nn1,inactive,–
O=C(COC(=O)c1ccncc1)c1ccccc1,inactive,–
COc1cc(/C=C2/C(=O)ON=C2C)ccc1OCc1ccccc1F,11.6 µM (active),–
CC(=O)NC(c1ccccc1)c1nc(-c2ccccc2C)cs1 (stereo unspecified),inactive,–
CCOc1ncccc1C(=O)NCCc1ccc(OC)cc1,18.4 µM (active),–
Cc1cc2ccccc2n1CCNC(=O)c1ccc(F)cc1,14.6 µM (active),–
COc1ccc(OC)c(NC(=O)C2CCN(S(=O)(=O)c3ccc(C)cc3)CC2)c1,inactive,–
O=C(Nc1ccc2c(c1)OCCO2)C1CCCC1,inactive,–
O=C(Nc1ccc([N+](=O)[O-])cc1)C1(c2ccccc2)CCOCC1,inactive,–
CN(CCOc1ccccc1)C(=O)c1cc(COc2c(F)cccc2F)on1,inactive,–
COCCN(CC(=O)Nc1ccccc1C)S(=O)(=O)c1ccc(S(=O)(=O)N2CCCC2)cc1,inactive,–
Cc1ccc2nc(N3C(=O)C(O)=C(C(=O)c4ccco4)C3c3cccc(O)c3)sc2c1 (stereo unspecified),inactive,–
Cc1ccc(N2C(=O)CC(Sc3ncn[nH]3)C2=O)cc1 (stereo unspecified),5.17 µM (active),–
CCCCN(C(=O)c1ccc2ccccc2c1)c1c(N)n(CCCC)c(=O)[nH]c1=O,inactive,–
CCCC(c1nnnn1C(C)(C)C)N1CCN(Cc2ccccc2)CC1 (stereo unspecified),inactive,–
O=C(CC[C@H]1O[C@@H](n2ccc(=O)[nH]c2=O)[C@H](O)[C@@H]1O)N[C@H](Cc1ccccc1)C(=O)NCCCN1CCCC1=O,inactive,–
O=C1NC(O)CCN1C1CC(O)C(CO)O1 (stereo unspecified),inactive,–
COc1ccc(-c2cc(=O)oc3cc(OC(C)C(=O)NCC4CCC(C(=O)O)CC4)ccc23)cc1 (stereo unspecified),inactive,–
CCCC(C)C(=O)OCC(=O)Nc1c(Br)cc(C)cc1Br (stereo unspecified),inactive,–

Structure (SMILES),Potency,"activity change, negative = growth inhibition"
Cc1ccc(Oc2nc3ccccc3n3c(C)nnc23)cc1,inactive,–
O=C(c1csnn1)N1CCC2(CC1)CN(c1ncccn1)C2,inactive,–
CCOC(=O)C1C(c2ccc(OC)c(OC)c2)c2c([nH][nH]c2=O)CC1(C)O (stereo unspecified),inactive,–
O=C(CCS(=O)(=O)c1cc(Br)cc2c1N(C(=O)C1CC1)CC2)Nc1ccc(Br)cc1F,inactive,–
c1ccc2c(CCN3CCNC[C@H]3Cc3cccc4ccccc34)cccc2c1,20.6 µM (active),–
O=C(NNC(=O)c1cc(-c2ccccc2Cl)nc2ccccc12)c1csc(N2CCOCC2)n1,inactive,–
CN(CC(=O)Nc1ccc(Cl)cc1)C(=O)CNC(=O)c1ccc2ccccc2c1,inactive,–
COc1ccc(OC)c(C(c2nnnn2C(C)(C)C)N2CCc3ccccc3C2)c1 (stereo unspecified),20.6 µM (active),–
Cc1cc2nc(-c3ccco3)c(Cc3cccc(F)c3)n2c(C)c1Br,16.4 µM (active),–
O=C(O)CCn1c(SCc2cc(=O)n3ccccc3n2)nc2ccsc2c1=O,inactive,–
Cc1nnc(-c2ccc(Oc3ccc(C)c(C)c3)c([N+](=O)[O-])c2)o1,16.4 µM (active),–
CC(=O)Nc1ccc(NC(=O)CC2CCCC2)cc1,inactive,–
COc1ccc(OC)c(-n2c(=S)[nH]c3cc(C(=O)N4CCCCC4)ccc3c2=O)c1,inactive,–
CCN1CCc2nc3sc(C(=O)Nc4ccccc4OC(F)(F)F)c(N)c3cc2C1,16.4 µM (active),–
CCOC(=O)c1c(C)[nH]c(CCC(=O)NCCCN2CCN(c3cccc(Cl)c3)CC2)c1C,13 µM (active),–
Cc1cc(=O)oc2ccc(OCC(=O)O)cc12,inactive,–
Cc1ccc(CNC(=O)CSc2c(C)cnc3c2c(=O)n(C)c(=O)n3C)cc1,inactive,–
COc1ccc(N2CCN(C(=O)c3cccs3)CC2)cc1,inactive,–
